Source: PubChem BioAssay (several laboratories)
ARNT TACC3 PPI: ARNT/TACC3 interaction disruption. Q9Y6A5. AlphaScreen His-ARNT PAS-B/GST-TACC3 binding, luminescence; TACC3 fragment carries E629A point mutation. inhibition, % at 9.99 µM. 390,000 tested, 0.66% active. AID 623870;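 active = mean inhibition of replicates at least 50% and at least half of replicates each reaching 50%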;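 note: 0% = complete ARNT plus TACC3 wells and 100% = ARNT alone without TACC3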
PglD inh: blocks C. jejuni PglD acetyltransferase activity | purified PglD enzyme, DTNB colorimetric CoA detection | inhibition, % at 12.5 µM | 360,000 tested, 0.098% active | AID 602405; in the data active = inhibition above about 16%, passing the limit was not always enough
PDI turbidity: inhibitors of human protein disulfide isomerase; 350,000 tested, 0.052% active; PDI insulin aggregation turbidity, A650, 90 min; P07237; AID 588391; inhibition, % at 10 µM;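 active = mean inhibition across replicates of 30% or more, whatever share of single replicates reach that level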
ALR inh: blocks human ALR sulfhydryl oxidase activity; P55789; purified ALR, DTT oxidation, H2O2 HRP-luminol luminescence; inhibition, % (concentration not given with the values); 290,000 tested, 3.8% active;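 active = mean replicate inhibition above about 79%, with every replicate also reaching it, limit read from the data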
Target sequence (P55789 whole entry, looked up): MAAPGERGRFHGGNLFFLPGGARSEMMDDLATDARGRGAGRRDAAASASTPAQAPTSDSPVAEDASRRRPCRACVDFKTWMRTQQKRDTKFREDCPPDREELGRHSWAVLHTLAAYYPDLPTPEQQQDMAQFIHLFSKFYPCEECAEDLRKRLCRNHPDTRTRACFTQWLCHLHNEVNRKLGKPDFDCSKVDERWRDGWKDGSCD
CendR NRP1 mod: NRP-1/CendR interaction modulation. O14786. 360,000 tested, 0.85% active. AID 602438. FAM-RPARPAR peptide binding to NRP-1, fluorescence polarization. inhibition, % at 25 µM;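 active = inhibition or corrected inhibition above about 18%, plus a signal ratio from 0.5 to 1.5, limit read from the data, passing the limit was not always enough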
ERp5 block: inhibitors of human ERp5; Q15084; ERp5 insulin aggregation, absorbance 650 nm, 90 min; inhibition, % at 9.99 µM; 350,000 tested, 0.05% active; AID 651711;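 active = mean replicate inhibition above about 25%, with every replicate also reaching it, limit read from the data, passing the limit was not always enough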
Target sequence (Q15084 whole entry, looked up): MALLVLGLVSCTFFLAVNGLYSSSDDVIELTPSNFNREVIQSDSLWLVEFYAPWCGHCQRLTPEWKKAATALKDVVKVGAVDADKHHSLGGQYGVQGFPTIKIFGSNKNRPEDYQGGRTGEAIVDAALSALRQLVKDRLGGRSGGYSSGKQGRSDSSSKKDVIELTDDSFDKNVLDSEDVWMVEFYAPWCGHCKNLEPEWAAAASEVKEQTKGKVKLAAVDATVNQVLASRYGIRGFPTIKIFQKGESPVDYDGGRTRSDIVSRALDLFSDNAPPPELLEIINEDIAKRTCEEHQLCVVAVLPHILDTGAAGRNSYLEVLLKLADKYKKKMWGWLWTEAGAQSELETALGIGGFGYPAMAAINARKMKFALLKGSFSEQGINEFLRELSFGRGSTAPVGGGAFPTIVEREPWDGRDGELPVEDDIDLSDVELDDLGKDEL
An asterisk follows results filed as active; nt = no result given; + = active, no number. This excerpt belongs to a sample that is enriched for hits.

SMILES | ARNT TACC3 PPI | PglD inh | PDI turbidity | ALR inh | CendR NRP1 mod | ERp5 block
CCC(=O)Nc1ccc2c(c1)nc1n2CCSC1 | nt | -7.6 | -7.4 | 98.7* | 0.7 | nt
CCOC(=O)c1c(NC(=O)CSc2nc3ccccc3s2)sc(C)c1C | 18.1 | -0.5 | -8.6 | 98.0* | -0.4 | 1.2
CC(C)(C)N1C(=O)c2ccc(C(=O)Nc3ccc(O)cc3)cc2C1=O | 1.4 | 2.3 | 3.0 | 98.3* | 18.9 | 0.4
Oc1ccc(-c2cnns2)c(O)c1 | 6.9 | nt | -8.3 | 98.7* | -2.7 | 4.9
COc1ccc(-c2csc(NCc3ccco3)n2)cc1C | 0.2 | 3.3 | -2.7 | -6.4 | 22.8* | nt
CCN(CCCNC(=O)CCn1c(=O)[nH]c2ccccc2c1=O)c1ccccc1 | 5.4 | -3.3 | -16.6 | 97.8* | 2.9 | nt
CO[C@@H]1CN(C)C(=O)c2ccc(NS(C)(=O)=O)cc2OC[C@@H](C)N(C(=O)NC(C)C)C[C@H]1C | -3.1 | 2.9 | nt | nt | nt | 1.6
CO[C@H]1CC[C@@H]2CCN(C)C(=O)CCCN(C)C(=O)c3cccc(C#N)c3OC[C@@H]1O2 | 12.8 | 3.5 | nt | nt | nt | -2.5
N#Cc1ccc(-c2ccc3c(c2)[C@@H]2[C@@H](CCN2C(=O)C2CC2)[C@@H](CO)N3)cc1 | 2.5 | -0.3 | nt | nt | nt | -3.3
Cc1c(NC(=S)N/N=C/c2ccc(O)cc2)c(=O)n(-c2ccccc2)n1C | 2.1 | 4.5 | -6.6 | 99.2* | 4.8 | nt
COc1cc(/C=C2/NC(=O)N(Cc3ccccc3F)C2=O)ccc1Oc1ccc([N+](=O)[O-])cn1 | -9.5 | nt | -4.9 | nt | -7.5 | nt
COc1cc(/C=C2/C(=O)NN(c3ccc(Cl)cc3)C2=O)cc(OC)c1O | -5.1 | 2.9 | 0.8 | 18.7 | -196.0 | 1.1
CCOc1cc(/C=C2\C(=N)N3N=CSC3=NC2=O)ccc1OS(=O)(=O)c1ccccc1 | -0.9 | 2.3 | 12.7 | 54.5 | -13.0 | -2.8
COc1cc(-c2cc(C(=O)O)c3cc4ccccc4cc3n2)cc(OC)c1OC | nt | 1.8 | 13.4 | nt | -8.7 | -4.2
CCN(C(=S)Nc1cccnc1)c1cccc2ccccc12 | 51.3* | nt | 2.2 | -15.6 | 5.7 | 5.0
C=CCNC(=O)CC1Nc2c3ccccc3nc(=S)n2C1=O (stereo unspecified) | -3.7 | -2.5 | -0.7 | 94.9* | 0.1 | -0.8
Cc1cc(C)n(-c2nnc3n2N=C(c2c[nH]c4ccccc24)CS3)n1 | 2.0 | -0.6 | 14.3 | -14.7 | 23.0* | nt
Cc1ccccc1-c1cnc2c(c1)C(=O)N([C@@H](C)CO)C[C@H](C)[C@H](CN(C)C(=O)c1ccc(F)cc1)O2 | -3.7 | 4.7 | nt | nt | nt | 12.6
FC(F)(F)C1=CC(c2ccc(Cl)cc2)=NCCN1 | 9.7 | -4.3 | -1.2 | 98.9* | -2.1 | nt
O=C(C[C@@H]1C=C[C@@H](NC(=O)C2CCOCC2)[C@@H](CO)O1)NCc1ccccc1Cl | nt | nt | nt | nt | nt | 3.4
CCOC(=O)N1CCN(C(=O)CS(=O)Cc2nc(-c3ccc(C)cc3)oc2C)CC1 (stereo unspecified) | -2.9 | 5.0 | nt | nt | -3.8 | -8.7
COc1ccc(NC(=S)Nc2ccc3cn[nH]c3c2)cc1 | 4.1 | nt | 0.0 | 99.7* | 6.0 | -0.3
CN1C(=O)C(CC(=O)O)S/C1=N\N=C\c1ccc(O)cc1O (stereo unspecified) | 12.8 | -1.0 | 9.9 | 84.7* | -13.2 | 6.9
CN(C)CCCN1c2ccccc2Sc2ccccc21 | -1.3 | -1.3 | 7.1 | 97.7* | -18.6 | 0.7
COc1ccc(-c2c(-c3ccc(O)cc3O)n[nH]c2C(F)(F)F)cc1 | 32.9 | 2.9 | -5.6 | nt | 11.1 | 3.9
SMILES | ARNT TACC3 PPI | PglD inh | PDI turbidity | ALR inh | CendR NRP1 mod | ERp5 block
CCOC(=O)COc1ccc(/C=C2/C(=O)NN(c3ccc(F)cc3)C2=O)cc1OC | 23.6 | -2.5 | -1.1 | 65.0 | -20.5 | -3.9
C=CCNC(=S)N1N=C(c2ccco2)CC1c1ccco1 (stereo unspecified) | + | -13.2 | -2.7 | nt | 16.0 | 0.4
O=S(=O)(c1ccc(F)cc1)N1CCN=C1SCc1cccnc1 | -0.4 | nt | 19.3 | 98.0* | -3.0 | 1.9
Cc1ccc(CSc2ncnc3ccccc23)cc1 | -7.9 | 6.6 | 4.4 | -15.3 | 9.5 | -0.8
COc1ccc(NC(=O)Nc2cccc3c2O[C@@H](CN(C)Cc2ccc(C(F)(F)F)cc2)[C@@H](C)CN([C@@H](C)CO)C3=O)cc1 | 6.0 | 6.8 | nt | nt | nt | -2.2
CCOC(=O)/C=C/c1nc(C(=O)OCC)c(C)c(=O)[nH]1 | nt | -4.1 | 6.1 | 96.9* | 15.6 | 0.0
O=C(O)CCS(=O)(=O)c1nc(-c2cccs2)cc(C(F)(F)F)n1 | -1.9 | 2.3 | -1.1 | 97.3* | 4.8 | 5.8
O=C(CSc1ncnc2ccccc12)c1cccs1 | -1.4 | nt | -4.7 | 98.8* | 0.3 | 3.3
C[C@H](CO)N1C[C@H](C)[C@H](CN(C)S(=O)(=O)c2ccc(F)cc2)Oc2ccc(NC(=O)CCCN(C)C)cc2C1=O | -4.7 | 1.9 | nt | nt | nt | -4.1
Cc1ccn(CC(=O)N2CCCC(Nc3ccc(F)c(F)c3)C2)n1 (stereo unspecified) | -0.3 | -8.8 | -0.4 | 4.2 | 7.4 | 1.5
Cc1oc(-c2ccc(Cl)cc2)nc1CS(=O)CC(=O)NCCN1CCCCCC1 (stereo unspecified) | 7.2 | -2.2 | -6.7 | 99.2* | -0.3 | -3.7
Nc1ccccc1SCC(=O)Nc1nccs1 | -1.6 | nt | -6.8 | -1.5 | 0.5 | 2.5
CC(=O)Nc1ccc2nc(-c3cccn3C)[nH]c2c1 | -2.8 | -0.9 | -4.7 | 7.7 | 1.6 | -1.4
Cc1ccc(/C=N/Nc2nnc(Cc3ccccc3)c(=O)[nH]2)o1 | nt | nt | -1.8 | -2.6 | 12.1 | 3.1
CNC[C@H]1Oc2ccc(NC(=O)Nc3ccc(C(F)(F)F)cc3)cc2CC(=O)N([C@H](C)CO)C[C@@H]1C | 0.8 | 7.8 | nt | nt | nt | 10.7
COC(=O)c1ccc(CN2CC(=O)N3[C@@H](CO)[C@@H](c4ccc(Br)cc4)[C@@H]3C2)cc1 | nt | nt | nt | nt | nt | -2.3
CCS(=O)(=O)NCC[C@H]1CC[C@H](NC(=O)Nc2cc(Cl)cc(Cl)c2)[C@H](CO)O1 | 2.6 | 1.7 | nt | nt | nt | -2.3
COc1ccc2c3c([nH]c2c1)[C@@H](CO)N(Cc1nccs1)CC31CCN(C(=O)C2CCC2)CC1 | nt | nt | nt | nt | nt | 1.1
CC(=O)c1ccc(-n2c(CCC(=O)O)ccc2-c2cccs2)cc1 | -1.7 | 3.9 | 8.7 | 42.2 | -9.3 | -7.5
CCOC(=O)c1cc2sccc2n1CC(=O)N1CCN(C(=O)c2ccco2)CC1 | 0.9 | 4.4 | -15.0 | -1.0 | 3.1 | nt
CCCC#Cc1cnc2c(c1)C(=O)N([C@@H](C)CO)C[C@H](C)[C@@H](CN(C)C(=O)Nc1c(C)noc1C)O2 | -7.5 | 1.6 | nt | nt | nt | 1.4
